In the first experiment the target is T1, ETV3L (Homo sapiens, UniProt Q6ZN32 1-361).
T1 sequence: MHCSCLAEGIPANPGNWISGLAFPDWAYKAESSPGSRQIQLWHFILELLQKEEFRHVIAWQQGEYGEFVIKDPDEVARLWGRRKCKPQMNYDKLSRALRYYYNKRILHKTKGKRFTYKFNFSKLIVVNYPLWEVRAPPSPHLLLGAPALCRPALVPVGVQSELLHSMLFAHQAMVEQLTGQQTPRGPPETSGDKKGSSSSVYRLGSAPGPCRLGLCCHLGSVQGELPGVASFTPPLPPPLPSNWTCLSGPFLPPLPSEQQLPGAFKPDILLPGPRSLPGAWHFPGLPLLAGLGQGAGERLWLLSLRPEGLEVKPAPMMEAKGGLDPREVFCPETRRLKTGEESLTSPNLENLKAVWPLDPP
Description: DAPPL (digital affinity profiling via proximity ligation, sequencing); 10 mM Tris-HCl pH 7.5, 50 mM NaCl, 1 mM DTT, 4% glycerol, room temperature, 30 min; GST-TFs on glutathione beads, 16-mer random dsDNA library, 0.1% formaldehyde crosslink after washing; high values mean tight binding. Conditions: protein: recombinant; tags: N-terminal GST; dsDNA, one strand shown. Summed up: (§1)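 Binding signal is defined as a hexamer's read frequency for one factor over its frequency for the tag-only sample. To obtain reads, GST-fused human transcription factors were expressed in yeast, captured on glutathione beads, barcoded with DNA and pooled with that sample. Pools met 200 nmole of a 16-mer random double-stranded DNA library in Tris/NaCl/DTT/glycerol buffer for 30 min at room temperature before washing, 0.1% formaldehyde crosslinking, proximity ligation (BsaI/T4 ligase, 1 h, 37 °C), PCR and Illumina NextSeq500 sequencing.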
Take CGGCAT: the binding signal was 1.23 fold enrichment (6-mer frequency, TF over GST control).

Consider ACTCCA, for which the binding signal was 1.11 fold enrichment (6-mer frequency, TF over GST control).

Take AATTCA: the binding signal was 1.35 fold enrichment (6-mer frequency, TF over GST control).

As to CTACCC, the binding signal was 1.32 fold enrichment (6-mer frequency, TF over GST control).

As to TCTGTT, the binding signal is 1.32 fold enrichment (6-mer frequency, TF over GST control).

For the sequence GATGGT, the binding signal was 1.19 fold enrichment (6-mer frequency, TF over GST control).

For the sequence TGGTTC, the binding signal was 1.36 fold enrichment (6-mer frequency, TF over GST control).

Turning to TACCGA, the binding signal was 1.13 fold enrichment (6-mer frequency, TF over GST control).

Turning to CCCTTT, the binding signal is 1.51 fold enrichment (6-mer frequency, TF over GST control).

For TAGGCT, the binding signal was 1.16 fold enrichment (6-mer frequency, TF over GST control).

Take TCTAAC: the binding signal was 1.19 fold enrichment (6-mer frequency, TF over GST control).

With CGGAAG, the binding signal was 2.71 fold enrichment (6-mer frequency, TF over GST control).

As for TGACAT, the binding signal is 1.28 fold enrichment (6-mer frequency, TF over GST control).

In the case of ACGATA, the binding signal is 1.18 fold enrichment (6-mer frequency, TF over GST control).

With CTATTA, the binding signal was 1.11 fold enrichment (6-mer frequency, TF over GST control).

Regarding ACTGTT, the binding signal was 1.09 fold enrichment (6-mer frequency, TF over GST control).

As to ATAGCT, the binding signal was 1.13 fold enrichment (6-mer frequency, TF over GST control).

For the sequence CAGGAA, the binding signal was 1.53 fold enrichment (6-mer frequency, TF over GST control).

As to GATGAA, the binding signal was 1.25 fold enrichment (6-mer frequency, TF over GST control).

As to TAACCA, the binding signal is 1.13 fold enrichment (6-mer frequency, TF over GST control).

A further experiment deals with T2, ETS2 (Homo sapiens, UniProt P15036 1-469).
T2 sequence: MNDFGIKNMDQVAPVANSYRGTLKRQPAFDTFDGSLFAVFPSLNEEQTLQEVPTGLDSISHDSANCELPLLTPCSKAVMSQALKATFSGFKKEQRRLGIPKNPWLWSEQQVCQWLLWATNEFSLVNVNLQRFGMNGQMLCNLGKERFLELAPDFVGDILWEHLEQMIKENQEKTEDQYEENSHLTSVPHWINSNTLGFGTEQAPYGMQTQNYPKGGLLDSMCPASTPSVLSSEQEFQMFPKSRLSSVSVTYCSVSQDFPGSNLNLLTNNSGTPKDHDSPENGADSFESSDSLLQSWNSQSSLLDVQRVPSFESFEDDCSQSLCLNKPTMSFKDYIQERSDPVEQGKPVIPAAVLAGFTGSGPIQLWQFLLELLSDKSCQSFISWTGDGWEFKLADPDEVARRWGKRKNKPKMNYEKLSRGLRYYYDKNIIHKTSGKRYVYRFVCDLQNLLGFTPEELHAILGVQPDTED
The experiment is described as above. Conditions: protein: recombinant; tags: N-terminal GST; dsDNA, one strand shown. Summed up: as §1
Turning to ACCTGG, the binding signal was 1.26 fold enrichment (6-mer frequency, TF over GST control).

On to ACACCC, for which the binding signal was 1.09 fold enrichment (6-mer frequency, TF over GST control).

Consider ATACGC, for which the binding signal was 1.11 fold enrichment (6-mer frequency, TF over GST control).

Turning to AACATG, the binding signal was 1.14 fold enrichment (6-mer frequency, TF over GST control).

ATCCAC: the binding signal was 1.2 fold enrichment (6-mer frequency, TF over GST control).

As to TGAAAC, the binding signal is 1.3 fold enrichment (6-mer frequency, TF over GST control).

As to CGCGTC, the binding signal was 1.24 fold enrichment (6-mer frequency, TF over GST control).

For the sequence CGACAC, the binding signal was 1.19 fold enrichment (6-mer frequency, TF over GST control).

As to AACCAT, the binding signal was 1.12 fold enrichment (6-mer frequency, TF over GST control).

On to GACATT, for which the binding signal is 1.11 fold enrichment (6-mer frequency, TF over GST control).

In the case of TTCTGT, the binding signal is 1.29 fold enrichment (6-mer frequency, TF over GST control).

With CACTCG, the binding signal is 1.22 fold enrichment (6-mer frequency, TF over GST control).

CTAAAA: the binding signal is 1.21 fold enrichment (6-mer frequency, TF over GST control).

With TAGTGT, the binding signal is 1.11 fold enrichment (6-mer frequency, TF over GST control).

In the case of TCCAAA, the binding signal was 1.16 fold enrichment (6-mer frequency, TF over GST control).

TTGTAG: the binding signal was 1.17 fold enrichment (6-mer frequency, TF over GST control).

In the case of TTTCAA, the binding signal was 1.24 fold enrichment (6-mer frequency, TF over GST control).

As to GTAATT, the binding signal was 1.28 fold enrichment (6-mer frequency, TF over GST control).

For the sequence ACTGCA, the binding signal was 1.12 fold enrichment (6-mer frequency, TF over GST control).

In the case of CGGCAT, the binding signal is 1.17 fold enrichment (6-mer frequency, TF over GST control).

For the sequence ACTCCA, the binding signal is 1.28 fold enrichment (6-mer frequency, TF over GST control).

Turning to AATTCA, the binding signal was 1.39 fold enrichment (6-mer frequency, TF over GST control).

As for CTACCC, the binding signal was 1.38 fold enrichment (6-mer frequency, TF over GST control).

Regarding TCTGTT, the binding signal was 1.48 fold enrichment (6-mer frequency, TF over GST control).

GATGGT: the binding signal was 1.13 fold enrichment (6-mer frequency, TF over GST control).

Take TGGTTC: the binding signal is 1.32 fold enrichment (6-mer frequency, TF over GST control).

As to TACCGA, the binding signal was 1.12 fold enrichment (6-mer frequency, TF over GST control).

CCCTTT: the binding signal was 1.37 fold enrichment (6-mer frequency, TF over GST control).

For the sequence TAGGCT, the binding signal was 1.29 fold enrichment (6-mer frequency, TF over GST control).

Regarding TCTAAC, the binding signal was 1.19 fold enrichment (6-mer frequency, TF over GST control).

Regarding CGGAAG, the binding signal is 3.01 fold enrichment (6-mer frequency, TF over GST control).

With TGACAT, the binding signal is 1.3 fold enrichment (6-mer frequency, TF over GST control).

With ACGATA, the binding signal was 1.25 fold enrichment (6-mer frequency, TF over GST control).

CTATTA: the binding signal is 1.14 fold enrichment (6-mer frequency, TF over GST control).

With ACTGTT, the binding signal is 1.13 fold enrichment (6-mer frequency, TF over GST control).

Take ATAGCT: the binding signal was 1.1 fold enrichment (6-mer frequency, TF over GST control).

Consider CAGGAA, for which the binding signal was 1.75 fold enrichment (6-mer frequency, TF over GST control).

As for GATGAA, the binding signal is 1.19 fold enrichment (6-mer frequency, TF over GST control).

TAACCA: the binding signal is 1.12 fold enrichment (6-mer frequency, TF over GST control).

The values are drawn from paper PMC7862700, “An all-to-all approach to the identification of sequence-specific readers for epigenetic DNA modifications on cytosine”.
